Laboratory results taken from ChEMBL document CHEMBL3988442, “University of Dundee, Small-Polar-MMV Screening Library” (2021).

Target: T1, Aspartate--tRNA(Asp/Asn) ligase (Mycobacterium tuberculosis (strain ATCC 25618 / H37Rv)) (UniProt P9WFW3); further: in the data most compounds retested in dose-response had high values
T1 sequence (whole entry): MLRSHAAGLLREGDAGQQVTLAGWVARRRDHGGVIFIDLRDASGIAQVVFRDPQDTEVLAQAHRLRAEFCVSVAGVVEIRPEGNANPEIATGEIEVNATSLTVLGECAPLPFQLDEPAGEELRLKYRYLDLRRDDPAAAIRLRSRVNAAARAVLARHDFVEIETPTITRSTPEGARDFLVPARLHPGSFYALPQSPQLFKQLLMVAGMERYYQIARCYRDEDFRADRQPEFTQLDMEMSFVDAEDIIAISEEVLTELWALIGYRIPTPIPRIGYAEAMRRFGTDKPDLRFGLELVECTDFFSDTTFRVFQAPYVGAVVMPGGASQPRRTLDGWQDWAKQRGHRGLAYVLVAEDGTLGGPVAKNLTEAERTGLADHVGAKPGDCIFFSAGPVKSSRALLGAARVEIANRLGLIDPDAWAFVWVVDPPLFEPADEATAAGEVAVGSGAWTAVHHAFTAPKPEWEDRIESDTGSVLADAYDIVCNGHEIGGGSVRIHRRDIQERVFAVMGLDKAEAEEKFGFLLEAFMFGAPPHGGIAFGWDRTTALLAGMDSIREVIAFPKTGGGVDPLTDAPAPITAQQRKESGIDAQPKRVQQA
Experiment: Assay for Asp RNA synthetase-1 from Mycobacterium tuberculosis
Format: functional
Design: scale not given: direction of the effect not stated beside the values
Details: 30 µM

SMILES	Percent Effect [%]
Cc1c(F)cc(C(=O)O)cc1S(=O)(=O)Nc1ccc2c(c1)OCCO2	2.32
O=C(NCC(O)c1cccs1)c1cccc(Cl)c1 (stereo not given)	-5.75
O=C(Nc1nncs1)NC1CCOc2ccccc21 (stereo not given)	5.22
CC(C)C1CN(C(=O)c2ccc(N3CCCC3)nc2)CCS1 (stereo not given)	12.9
CC(=O)N1CCCC1c1nnc2n1CCCCC2 (stereo not given)	-0.915
Cc1ccc(C(=O)O)cc1S(=O)(=O)Nc1nn(-c2ccccc2)cc1C	5.61
O=C(Nc1ccccc1)C1=CC2(CCNCC2)c2ccccc21	1.3
O=C(Cn1ccc2ccc(Br)cc21)NCc1ccc(C(=O)O)cc1	14.7
CC(=O)N1CCCN(C(=O)c2csc(-c3ccc(C)cc3C)n2)CC1	-7.84
COCCCC1CCCN(C(=O)CCc2cc(O)no2)C1 (stereo not given)	-7.41
CCC(=O)N1CCC2(COCc3c(C)nc(N(C)C)nc32)C1 (stereo not given)	6.18
CCc1ncnc2c1CCN(Cc1ccc(OC)cc1)CC2	-0.259
CSc1ccc(Cl)c(C(=O)N2CCCC(CNS(C)(=O)=O)C2)c1 (stereo not given)	2.82
COCCN1CCCC(c2nc3c([nH]2)CC(C)(C)CNC3=O)C1 (stereo not given)	2.91
c1nc2c(c(C3CC3)n1)CCN(CC1CCOC1)CC2 (stereo not given)	3.35
CC(C)(C)c1noc(CN2CCN(C(=O)c3cccs3)CC2)n1	0.425
CCCNCc1cn(C)nc1-c1cccnc1	-0.663
O=C(Nc1ccc(CCN2CCC(O)CC2)cc1)C1CCOCC1	-1.86
NC(=O)C1CCC(NC(=O)COc2ccc(Cl)c(Cl)c2)CC1 (stereo not given)	3.91
CCc1n[nH]c(C2CN(CCc3cccs3)CCO2)n1 (stereo not given)	-6.83

SMILES	Percent Effect [%]
Cc1ccsc1CNc1cc(N2CCCC2CO)ncn1 (stereo not given)	3.04
CCOCC(O)CN1CCN(C(=O)C2CC2)CC1 (stereo not given)	1.82
Cc1ccc(C(=O)NC(C)CN2CCCC2=O)c(=O)[nH]1 (stereo not given)	-2.42
Cc1nc(CN2CCOCC3(CCN(c4cccnc4)CC3)C2)cs1	1.87
CN(C)S(=O)(=O)N1CCN(c2nccc(C(F)(F)F)n2)CC1	-6.64
Cc1cc(-c2nnn(CCC(N)=O)n2)ccc1F	-0.912
O=C(COc1ccc(C(F)(F)F)cc1)NS(=O)(=O)c1cccnc1	6.95
O=C(Cc1ccccc1)N1CCC2(CC(=O)N(c3cccc(F)c3)C2)C1 (stereo not given)	-1.85
COCC1CN(C(=O)c2ccnnc2)Cc2c1cnn2C (stereo not given)	0.28
CCN1CCC2(CC1)CC(NC(=O)NC)c1cc(C)ccc12 (stereo not given)	-5.21
CC(NC(=O)N1CCC(n2cncn2)CC1)c1ccc(F)cc1F (stereo not given)	-3.4
Cc1ccc(-c2csc(N)c2C#N)cc1	-4.7
CCCn1nc2c(cc1=O)CN(CCCS(N)(=O)=O)CC2	18.8
Cc1cc(C)n(C2CCCN(C(=O)c3ccc(F)cc3F)C2)n1 (stereo not given)	7.84
CC(=O)c1ccc(OCC(=O)NC(C)CCc2ccco2)cc1 (stereo not given)	4.56
Cc1ccc(CN2CCCn3c(nc(Cn4cncn4)cc3=O)C2)s1	-1.14
COc1cc(N2CCCC(c3nccn3CCN(C)C)C2)nc(N)n1 (stereo not given)	-3.58
CN(Cc1cccs1)C(=O)CN1CCCC1Cn1cncn1 (stereo not given)	5.56
CCOCC1CN(C(=O)c2ccncc2)Cc2nn(C)cc21 (stereo not given)	4.25
CC(C)C(=O)NCc1cccc(N2CCCCC2=O)c1	-1.01

Target: Shiga toxin 2 (Escherichia coli O157:H7) (UniProt P09385+P09386)
Experiment: E. coli 0.157:H7 Shiga Toxin SOP - stx2 screening assay
Format: functional
Design: scale not given: direction of the effect not stated beside the values
Details: 30 µM

SMILES	Percent Effect [%]
Cc1c(F)cc(C(=O)O)cc1S(=O)(=O)Nc1ccc2c(c1)OCCO2	10.9
O=C(NCC(O)c1cccs1)c1cccc(Cl)c1 (stereo not given)	-20.5
O=C(Nc1nncs1)NC1CCOc2ccccc21 (stereo not given)	-45.8
CC(C)C1CN(C(=O)c2ccc(N3CCCC3)nc2)CCS1 (stereo not given)	-43
CC(=O)N1CCCC1c1nnc2n1CCCCC2 (stereo not given)	0.261
Cc1ccc(C(=O)O)cc1S(=O)(=O)Nc1nn(-c2ccccc2)cc1C	3.87
O=C(Nc1ccccc1)C1=CC2(CCNCC2)c2ccccc21	-14.6
O=C(Cn1ccc2ccc(Br)cc21)NCc1ccc(C(=O)O)cc1	-5.49
CC(=O)N1CCCN(C(=O)c2csc(-c3ccc(C)cc3C)n2)CC1	-0.511
COCCCC1CCCN(C(=O)CCc2cc(O)no2)C1 (stereo not given)	-0.726
CCC(=O)N1CCC2(COCc3c(C)nc(N(C)C)nc32)C1 (stereo not given)	-30.5
CCc1ncnc2c1CCN(Cc1ccc(OC)cc1)CC2	-28
CSc1ccc(Cl)c(C(=O)N2CCCC(CNS(C)(=O)=O)C2)c1 (stereo not given)	-37.8
COCCN1CCCC(c2nc3c([nH]2)CC(C)(C)CNC3=O)C1 (stereo not given)	0.913
c1nc2c(c(C3CC3)n1)CCN(CC1CCOC1)CC2 (stereo not given)	-6.27
CC(C)(C)c1noc(CN2CCN(C(=O)c3cccs3)CC2)n1	6.49
CCCNCc1cn(C)nc1-c1cccnc1	-14.7
O=C(Nc1ccc(CCN2CCC(O)CC2)cc1)C1CCOCC1	-38.6
NC(=O)C1CCC(NC(=O)COc2ccc(Cl)c(Cl)c2)CC1 (stereo not given)	-29.1
CCc1n[nH]c(C2CN(CCc3cccs3)CCO2)n1 (stereo not given)	-38.7

SMILES	Percent Effect [%]
Cc1ccsc1CNc1cc(N2CCCC2CO)ncn1 (stereo not given)	-22.2
CCOCC(O)CN1CCN(C(=O)C2CC2)CC1 (stereo not given)	21.4
Cc1ccc(C(=O)NC(C)CN2CCCC2=O)c(=O)[nH]1 (stereo not given)	-3.66
Cc1nc(CN2CCOCC3(CCN(c4cccnc4)CC3)C2)cs1	-2.54
CN(C)S(=O)(=O)N1CCN(c2nccc(C(F)(F)F)n2)CC1	-2.87
Cc1cc(-c2nnn(CCC(N)=O)n2)ccc1F	-20.8
O=C(COc1ccc(C(F)(F)F)cc1)NS(=O)(=O)c1cccnc1	15
O=C(Cc1ccccc1)N1CCC2(CC(=O)N(c3cccc(F)c3)C2)C1 (stereo not given)	10.2
COCC1CN(C(=O)c2ccnnc2)Cc2c1cnn2C (stereo not given)	-14.3
CCN1CCC2(CC1)CC(NC(=O)NC)c1cc(C)ccc12 (stereo not given)	-9.91
CC(NC(=O)N1CCC(n2cncn2)CC1)c1ccc(F)cc1F (stereo not given)	7.64
Cc1ccc(-c2csc(N)c2C#N)cc1	-3.71
CCCn1nc2c(cc1=O)CN(CCCS(N)(=O)=O)CC2	7.35
Cc1cc(C)n(C2CCCN(C(=O)c3ccc(F)cc3F)C2)n1 (stereo not given)	-0.315
CC(=O)c1ccc(OCC(=O)NC(C)CCc2ccco2)cc1 (stereo not given)	-18.5
Cc1ccc(CN2CCCn3c(nc(Cn4cncn4)cc3=O)C2)s1	-10.9
COc1cc(N2CCCC(c3nccn3CCN(C)C)C2)nc(N)n1 (stereo not given)	23.8
CN(Cc1cccs1)C(=O)CN1CCCC1Cn1cncn1 (stereo not given)	-62.3
CCOCC1CN(C(=O)c2ccncc2)Cc2nn(C)cc21 (stereo not given)	-22.5
CC(C)C(=O)NCc1cccc(N2CCCCC2=O)c1	6.13
